Laboratory results taken from PubChem BioAssay AID504339 (National Center for Advancing Translational Sciences (NCATS), 2011).
“And” between values parts separate entries of the source, which are not always exact repeats. Equal entries are not always repeated. Screen size: about 390,000 compounds; about 17,000 (4.4%) were called active. Where a call stands in place of a potency, no number is given. Another 8% or so got no clear call; they are omitted. The call rests on the fitted dose curve; in most records, active means well fitted inhibition curve with a large enough effect; inconclusive means small, poorly fitted or top-dose-only effect; inactive means no such curve, though single readings can be large or run the other way. Many of the other results were omitted from the sample, so actives are more common in it than they were. Some compounds were tested as several samples or in several runs, with calls that do not always agree.

The compounds below were run against Lysine-specific demethylase 4A (Homo sapiens) (UniProt O75164) (assay: qHTS Assay for Inhibitors of JMJD2A-Tudor Domain). Conditions: AlphaScreen JMJD2A-Tudor / H3K4me3 peptide binding; series mostly up to 114 µM.
Further: nearly all actives have a fitted effect of over 50% in size.
Potency means the concentration at half of the fitted maximal effect.

Sequence of Lysine-specific demethylase 4A (Homo sapiens) (O75164 whole entry, looked up, the tested form may be a part): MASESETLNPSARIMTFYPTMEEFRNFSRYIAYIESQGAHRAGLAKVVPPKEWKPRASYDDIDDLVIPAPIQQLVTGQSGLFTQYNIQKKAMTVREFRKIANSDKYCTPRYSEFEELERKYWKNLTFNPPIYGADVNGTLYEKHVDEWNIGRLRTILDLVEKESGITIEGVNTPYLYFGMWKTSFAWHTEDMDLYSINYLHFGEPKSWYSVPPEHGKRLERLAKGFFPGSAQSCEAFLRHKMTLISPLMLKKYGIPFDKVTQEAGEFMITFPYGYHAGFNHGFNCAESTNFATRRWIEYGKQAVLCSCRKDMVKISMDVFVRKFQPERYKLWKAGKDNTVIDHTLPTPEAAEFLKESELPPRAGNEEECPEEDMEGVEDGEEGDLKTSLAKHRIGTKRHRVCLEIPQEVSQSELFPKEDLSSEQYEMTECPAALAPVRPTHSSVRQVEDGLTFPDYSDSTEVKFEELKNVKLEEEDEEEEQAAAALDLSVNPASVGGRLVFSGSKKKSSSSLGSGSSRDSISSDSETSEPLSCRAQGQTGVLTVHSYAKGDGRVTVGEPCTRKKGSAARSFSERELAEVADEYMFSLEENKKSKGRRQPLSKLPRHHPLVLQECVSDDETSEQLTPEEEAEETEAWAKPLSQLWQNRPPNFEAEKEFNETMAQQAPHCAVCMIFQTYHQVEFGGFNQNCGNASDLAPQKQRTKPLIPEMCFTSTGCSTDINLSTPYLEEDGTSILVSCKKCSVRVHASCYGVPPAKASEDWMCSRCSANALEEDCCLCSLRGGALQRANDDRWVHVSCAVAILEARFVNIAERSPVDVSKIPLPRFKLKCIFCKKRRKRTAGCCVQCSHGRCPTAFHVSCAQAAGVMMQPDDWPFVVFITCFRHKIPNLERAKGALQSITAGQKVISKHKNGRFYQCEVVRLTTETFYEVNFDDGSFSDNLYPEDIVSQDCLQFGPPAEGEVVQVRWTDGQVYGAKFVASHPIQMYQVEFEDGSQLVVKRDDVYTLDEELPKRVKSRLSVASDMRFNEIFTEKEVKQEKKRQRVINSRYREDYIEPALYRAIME

SMILES | Potency
c1ccc(C(=NNc2nc3ccccc3s2)c2ccccn2)cc1 | 31.6 µM (active)
Cc1ccccc1C(=O)NCc1nc(-c2ccc(Cl)cc2)no1 | inactive
COc1cc(O)c2c(=O)c3c(O)c(O)ccc3oc2c1OC | 89.1 µM (active)
COc1ccc(C)cc1NC(=O)C(=O)NCCc1sc(-c2cccc(C)c2)nc1C | inactive
COc1ccc(-c2cc(C(F)(F)F)nc(SCC(=O)N(C)Cc3ccccc3)n2)cc1OC | inactive
CN(C)c1ccc(C(CC(=O)O)C(=O)O)cc1 (stereo not drawn) | inactive
CN(C)c1cc(N)c2ccccc2n1 (tested in a mixture with another compound) | 2.82 µM (active)
COc1ccc(NC(=O)c2ccc3nc(C(C)C)oc3c2)cc1OC | inactive
CCCCC(=O)OC1=CN(Cc2ccccc2)S(=O)(=O)c2ccccc21 | inactive
C#CCNc1ccc(C(=O)OCC)cc1 | inactive
COc1ccccc1CNc1nc2ccc(Cl)cc2n2cnnc12 | inactive
CN(C)CCCn1c(=O)n(Cc2ccccc2)c(=O)c2c3c(sc21)CCCCC3 | inactive
Cc1cc(C)cc(NC(=O)CCCc2nc(-c3ccccc3Cl)no2)c1 | inactive
CCOc1ccc(C(=O)c2cn(Cc3ccccc3OC)c3ccc(F)cc3c2=O)cc1 | inactive
COC(=O)c1cc(NC(=O)CCS(=O)(=O)c2cc(Br)cc3c2N(C(=O)C2CC2)CC3)cc(C(=O)OC)c1 | inactive
Cc1ccc(CN(C(=O)c2ccccc2[N+](=O)[O-])c2ccccn2)cc1 | inactive
Cc1ccccc1NC(=O)CCOc1ccccc1 | inactive
O=C(NCc1ccc(F)cc1)c1ccc2nc(N3CCCCC3)sc2c1 | inactive
CCN(CC)CCN(C(=O)c1cccc([N+](=O)[O-])c1)c1nc2ccc(OC)cc2s1 | inactive
OCc1ccc(OCCCOc2cccc3cccnc23)cc1 | inactive
CCc1nnc(NC(=O)c2nc3nccc(C)n3n2)s1 | 35.5 µM (active)
COc1cc(OC)c(N(C)C(=O)c2cc3c(=O)oc4ccccc4c3s2)cc1Cl | inactive
O=C1C(=O)N(CCN2CCOCC2)C(c2cccc(Cl)c2)/C1=C(/O)c1ccc2c(c1)OCO2 (stereo not drawn) | inactive
CCOC(=O)c1c(C)[nH]c(C)c1S(=O)(=O)N(C)CC(=O)N1CCN(c2ccccc2)CC1 | inactive
CC(=O)c1c(C)n(S(=O)(=O)c2ccc(Cl)cc2)c2ccc(NS(=O)(=O)c3ccc(Cl)cc3)cc12 | inactive

SMILES | Potency
Cc1c(CCNC(=O)c2ccc(C(F)(F)F)cc2)sc2nc(-c3ccc(F)cc3)nn12 | inactive
COc1ccc(Nc2ncc(F)c(N3CCOCC3)n2)cc1 | inactive
COc1ccccc1C(=O)OCc1cc(=O)n2nc(-c3cccs3)sc2n1 | inactive
CCc1nnc(NC(=O)C2CC(=O)N(c3ccc4c(c3)OCCO4)C2)s1 (stereo not drawn) | 25.1 µM (active)
O=C(NCc1ccc2c(c1)OCO2)C12CC3CC(CC(C3)C1)C2 | inactive
Cc1ccc(C(C)C)cc1OCC(=O)Nc1ccccc1N1CCCC1 | inactive
CCOC(=O)c1cc2c(=O)n3ccccc3nc2n(CCCOC)c1=NC(=O)C(C)Oc1ccccc1 (stereo not drawn) | inactive
CCOC(=O)c1ccc(CSc2nnc3cc(C)c4ccccc4n23)cc1 | inactive
COc1ccc2c(c1)CCc1c(C(=O)Nc3cc(C)ccc3O)noc1-2 | inactive
COc1ccc(-c2nc3sc(CCNC(=O)C(C)(C)C)c(C)n3n2)cc1 | inactive
O=[N+]([O-])c1ccccc1Nc1ccc(O)cc1 | 63.1 µM (active)
COc1cccc(-n2c(=O)c3c(C)c(C(=O)N(C)C)sc3n(CC(=O)NCCc3ccc(OC)c(OC)c3)c2=O)c1 | inactive and 79.4 µM (active)
COc1ccc(CC(=O)N[C@@H](CCSC)c2nc3ccccc3[nH]2)cc1 | inactive
O=C(c1cccnc1)N(Cc1ccccc1)C(=O)c1cccnc1 | inactive
CSCCC(NC(=O)c1ccco1)C(=O)Nc1cc(C)ccn1 (stereo not drawn) | inactive
CCc1nc(NCCO)c(C#N)c2c1CCCC2 | inactive
COc1ccc(OC)c(NC(=O)C2CCCN(S(=O)(=O)c3ccc4c(c3)CCCC(=O)N4)C2)c1 (stereo not drawn) | inactive
CCCCN(C)CCCNC(=O)CN1N=C(c2ccc(OC)cc2)CCC1=O | inactive
COc1cc(OC)cc(-c2c(-c3cccs3)c3cc(-c4ccc(OC)nc4)ccc3n2C)c1 | inactive
CCCn1c(=N)c(C(=O)NCc2ccccc2)cc2c(=O)n3cccc(C)c3nc21 | inactive
CCn1c(C)c(C)c2cc(C(=O)NCCc3cc(OC)ccc3OC)ccc21 | 35.5 µM (active)
CCn1cc(C(=O)N2CCN(c3cc(C)ccc3C)CC2)c(=O)c2cc(S(=O)(=O)N(C)C3CCCCC3)ccc21 | inactive
CCN(CC)S(=O)(=O)c1cccc(-c2n[nH]c(=S)n2/N=C/c2ccc(C(=O)OC)cc2)c1 | 10 µM (active)
COc1ccccc1C(=O)Nc1c(C(=O)Nc2ccc(C)cc2)oc2ccccc12 | inactive
COc1ccc(-c2c(C)nn3c(N4CCC(C(=O)NCCC(C)C)CC4)cc(C)nc23)cc1OC | inactive

SMILES | Potency
O/N=C1\CC2(Cc3nonc31)OCCO2 | inactive
CCN(CC(=O)NC1CCS(=O)(=O)C1)c1nc(-c2cccnc2)nc2ccccc12 (stereo not drawn) | inactive
CC(C)c1ccc(OCC(=O)N(Cc2ccc(N(C)C)cc2)C2CCS(=O)(=O)C2)cc1 (stereo not drawn) | 44.7 µM (active)
CCOC(=O)c1cnc2c(C)cc(Cl)cc2c1NCCc1ccc(OC)c(OC)c1 | inactive
COc1ccc(-c2onc(C)c2C)cc1S(=O)(=O)NCC1CCN(Cc2cccc(F)c2)CC1 | inactive
c1ccc(-c2ccccc2OCCN2CCCCC2)cc1 | 8.91 µM (active)
CCOC(=O)N1CCN(C(=O)C2CCN(Cc3ccc(OC)cc3OC)CC2)CC1 | 1 µM (active)
Cc1ccccc1Nc1c(-c2ccccc2)nc2ncccn12 | inactive
CCS(=O)(=O)N1CCc2cc(C(=O)NCc3ccc(C)cc3)ccc21 | inactive
Cc1ccc(CN2CCCn3nc(C(=O)NCc4ccccc4Cl)cc3C2=O)cc1 | inactive
COc1cc(/C=N/NC(=O)c2ccoc2C)ccc1OCCN1CCCCC1 | inactive
Cc1ccc(CNC(=O)C2(C(F)(F)F)C/C(=C\Cc3ccccc3)CCCO2)o1 (stereo not drawn) | inactive
COC(=O)c1ccc(Oc2nc(Nc3ccc(F)cc3)nc(N3CCCC3)n2)cc1 | inactive
COc1ccc(OC)c(CCNC(=O)c2nn(C)c3c2CS(=O)(=O)c2ccccc2-3)c1 | inactive
O=C(Nc1ccc(OC(F)(F)F)cc1)C1CCCN(S(=O)(=O)c2ccc(Br)s2)C1 (stereo not drawn) | inactive
COc1ccc(OC)c(-n2c(-c3ccn[nH]3)n[nH]c2=S)c1 | 50.1 µM (active)
COc1ccc(CCNc2nc3c(-c4cccc(F)c4)nnn3c3ccccc23)cc1OC | inactive
CCc1ccc(CNC(=O)c2ccc(CS(=O)c3ccc(Br)cc3)o2)cc1 (stereo not drawn) | inactive
COc1cc(C2C(C(=O)c3cccs3)=C(O)C(=O)N2CCN2CCOCC2)ccc1OCCC(C)C (stereo not drawn) | inactive
CCc1nnc2c3ccccc3nc(N3CCN(c4ccc(C)cc4C)CC3)n12 | inactive
Cc1ccc(CNC(=O)Cn2c(=O)ccc3cc(S(=O)(=O)N4CCCC4)ccc32)cc1 | inactive
CCN1CCN(c2ncnc3c2cnn3-c2ccc(C)c(C)c2)CC1 | inactive
CCOC(=O)c1c(C)oc2nc(C)nc(Nc3ccc(CC)cc3)c12 | inactive
O=C(Nc1nnc(-c2ccco2)o1)c1ccc(S(=O)(=O)N2CCOCC2)cc1 | 79.4 µM (active)
c1coc(CCNc2ncnc3ccc(-c4ccc5c(c4)OCO5)cc23)c1 | 56.2 µM (active)

SMILES | Potency
COC(=O)c1cc(S(=O)(=O)N2CCN(c3cc(Cl)ccc3C)CC2)c[nH]1 | inactive
Cc1cc(/C=N/n2cnnc2)c(C)n1-c1ccc2ncccc2c1 | inactive
Cc1cc(S(=O)(=O)NCc2ccccn2)c(Cl)cc1Cl | inactive
CCn1c(SCc2cccc(C(=O)O)c2)nnc1-c1ccc(Cl)cc1 | inactive
CCOC(=O)c1c(NC(=O)Cc2coc3ccc(CC)cc23)sc2c1CCC2 | inactive
Cc1c(NC(=O)CCCOc2ccccc2)cccc1[N+](=O)[O-] | inactive
COC(=O)c1ccc(/C=N/N2C(C)CCCC2C)cc1 (stereo not drawn) | 63.1 µM (active)
O=C(Cn1c(=O)n(Cc2ccccc2)c(=O)c2sc3ccccc3c21)Nc1ccccc1F | inactive
COC(=O)c1ccc(NC(=O)CSc2n[nH]c(-c3ccccc3)n2)cc1 | inactive
CC(C)(C)OC(=O)N1CCC(c2c(C(=O)NCCc3ccsc3)cnn2-c2ccc(F)cc2F)CC1 | inactive
C/C(=N\NC(=O)c1ccccc1F)c1ccccn1 | 35.5 µM (active)
Cc1nnc(SCc2cc(=O)c3cc(F)ccc3[nH]2)n1C | inactive
CC(C)c1cc(C(=O)O)n[nH]1 | 28.2 µM (active)
O=c1[nH]c(CSc2ncc(-c3ccc(F)cc3)n2Cc2ccco2)nc2ccccc12 | 35.5 µM (active)
CN(C)c1ccc(C(=S)N2CCN(C(=S)Nc3ccc(Cl)cc3)CC2)cc1 | 28.2 µM (active)
O=[N+]([O-])c1ccccc1/C=N/n1c(COc2ccccc2)n[nH]c1=S | 50.1 µM (active)
Cc1ccc(S(=O)(=O)N(Cc2nc(-c3ccc(Cl)cc3)no2)C2CCCCC2)cc1 | inactive
CCCNC(=O)C1CCN(c2nc3ccc(C)cc3[nH]2)CC1 | inactive
Cc1c(NC(=O)Nc2ccc(F)c(Cl)c2)c(=O)n(-c2ccccc2)n1C | inactive
COc1ccc(-c2nn3c(=O)cc(CN4CCN(C(=O)c5ccc(OC)c(OC)c5)CC4)nc3s2)cc1 | inactive
CCN1CCC(N(Cc2ccc(F)cc2)C(=O)Nc2cc(C)ccc2C)CC1 | inactive
CCCCNC(=O)C1CCC(CNS(=O)(=O)c2ccc(NC(C)=O)cc2)CC1 (stereo not drawn) | inactive
COc1ccc(-n2c(SCC(N)=O)nc3c(oc4ccccc43)c2=O)cc1 | inactive
